In PubChem BioAssay AID2018 (Sanford-Burnham Center for Chemical Genomics, 2009) one finds inhibition data, which are given here for 63 compounds.

Hit rate of the full screen: of about 1,200 compounds, about 600 (50%) were called active. Cut-off read from the data, not from the text of the source: active = inhibition above about 42%; inactive = the rest. The set was probably picked from earlier hits. Some of the results follow. Measured potencies and affinities stand elsewhere.

The target of this assay is SUMO-conjugating enzyme UBC9 (Homo sapiens) (UniProt P63279). The assay is described as follows: SUMOylation inhibitor hit validation, confirmation, SUMOylation inhibitor project, biochemical, AlphaScreen (AID 2018). The following applies: AlphaScreen in vitro SUMOylation assay; at 35 µM; active compounds read high. A general note: In Alpha technology, singlet oxygen from a donor bead excites a nearby acceptor bead.
Chain of SUMO-conjugating enzyme UBC9 (Homo sapiens) (P63279 whole entry, looked up): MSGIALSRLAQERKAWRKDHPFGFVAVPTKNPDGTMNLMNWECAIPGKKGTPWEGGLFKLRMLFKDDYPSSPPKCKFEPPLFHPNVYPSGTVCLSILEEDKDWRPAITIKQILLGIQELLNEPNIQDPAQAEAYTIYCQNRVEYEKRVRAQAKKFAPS
Usually inhibition stands for the relative decrease from the control value, in per cent. Turning to `Cc1cc(=O)[nH]c(SCC(=O)c2ccc(O)c(O)c2)n1`, the inhibition is 55.2% (active).

Turning to `COc1ccc(/C=C/c2cc(C(=O)O)c3ccccc3n2)cc1`, the inhibition is 21.4% (inactive).

Consider `NC1=NC(c2ccc(Cl)cc2)N(c2ccc(S(N)(=O)=O)cc2)C(N)=N1` (stereo not drawn), for which the inhibition was 25.2% (inactive).

`O=C1Nc2ccc(C(F)(F)F)cc2N2CCCC12` (stereo not drawn): the inhibition is 46.5% (active).

For `COc1ccc2nc3cccc(OC)c3nc2c1`, the inhibition was -22.2% (inactive).

Take `COc1cccc(CNc2cccc3cccnc23)c1O`: the inhibition was 43.5% (active).

For `C=CCn1c(NC(=O)c2ccc(Br)o2)c(S(=O)(=O)c2ccccc2)c2nc3ccccc3nc21`, the inhibition is 65.4% (active).

For the compound `Cc1[nH][nH]c(=O)c1C(c1ccc(-c2ccccc2C(=O)O)o1)c1c(C)[nH][nH]c1=O`, the inhibition is 66.6% (active).

For the compound `N#CC(c1nc2ccccc2nc1N1CCCC1)S(=O)(=O)c1ccccc1` (stereo not drawn), the inhibition was 66.7% (active).

As for `O=C1C=C(O)CC(c2ccco2)C1` (stereo not drawn), the inhibition was 47.7% (active).

Turning to `CCc1c(C)c2cc(Cl)c(O)c(CN(C)C)c2oc1=O`, the inhibition was 14.3% (inactive).

For `OCCNC(=S)Nc1ccc2nsnc2c1`, the inhibition was 54.8% (active).

Turning to `CC(C)Cn1c(N)c(C(=O)NCc2cccs2)c2nc3ccccc3nc21`, the inhibition was -100% (inactive).

On to `CC(=O)c1sc2nc(-c3ccco3)ccc2c1N`, for which the inhibition is 40% (inactive).

On to `O=[N+]([O-])c1cc([N+](=O)[O-])c2nonc2c1Nc1ccc(O)cc1`, for which the inhibition is 37.6% (inactive).

For `CN(C)c1cccc2c(C=C(C#N)C#N)ccc(N(C)C)c12`, the inhibition is 19.4% (inactive).

Consider `CC(C)(C)c1ccc(C(=O)NNc2cc(N3CCOCC3)nc(N3CCOCC3)n2)cc1`, for which the inhibition was 23.5% (inactive).

For `O=C1C=C(NCc2ccccc2)c2ccccc2C1=O`, the inhibition is 102% (active).

For `COc1ccc(CN2C(=O)Cc3c2nc(N)c2c(N)nc(N4CCOCC4)c(C#N)c32)cc1`, the inhibition was 11% (inactive).

Turning to `O=C(Nc1cccc2cccc(NC(=O)c3ccco3)c12)c1ccco1`, the inhibition is 36.3% (inactive).

Turning to `S=c1[nH]nc(-c2cc(-c3ccccc3)n[nH]2)n1/N=C/c1ccc(Cl)c(Cl)c1`, the inhibition is 12.5% (inactive).

Consider `CC(C)c1onc(C(=O)N2CCC(C(N)=O)CC2)c1[N+](=O)[O-]`, for which the inhibition was -13.8% (inactive).

In the case of `C(=N\C(/N=C/c1ccco1)c1ccco1)/c1ccco1`, the inhibition was 30% (inactive).

Take `CN1CCCc2cc3c(C(F)(F)F)cc(=O)oc3nc21`: the inhibition is -9% (inactive).

Take `COC(=O)/C(=C\Nc1ccc(Cl)cc1Cl)NC(=O)c1ccc(OC)cc1`: the inhibition was 22.8% (inactive).

For `O=C(O)c1ccc(C(=O)Nc2cccc3ccccc23)c(C(=O)O)c1`, the inhibition was 12.5% (inactive).

Turning to `Cc1ccc(S(=O)(=O)C(C#N)c2nc3ccccc3nc2N2CCCC2)cc1C` (stereo not drawn), the inhibition was 45.8% (active).

With `Cc1oc2c(c(C)cc3oc(=O)c(CC(=O)N[C@H](C(=O)O)C(C)C)c(C)c32)c1C`, the inhibition was 10.7% (inactive).

For `O=C(CSc1nnc(-c2ccco2)c(-c2ccco2)n1)c1ccccc1`, the inhibition is 76.2% (active).

For the compound `O=C(CN1C(=O)CSC1=O)Nc1ccc(C(=O)O)cc1`, the inhibition was -7.6% (inactive).

Turning to `O=c1c2ccccc2nc(/C=C/c2cccnc2)n1Cc1ccccc1`, the inhibition is 98.2% (active).

Consider `N#Cc1cnn2c(-c3ccccc3)ccnc12`, for which the inhibition was 3.3% (inactive).

For the compound `Cc1cccc(-c2n[nH]c(=S)n2/N=C/C=C/c2ccco2)c1`, the inhibition was 37.5% (inactive).

Consider `C=CCN1C(=O)N(/C=C/C)c2cccc3cccc1c23`, for which the inhibition is -14.9% (inactive).

Turning to `CCOc1ccc(C=Nc2cccc3ncccc23)cc1`, the inhibition is 23.5% (inactive).

As to `COc1ccc2ccc3c(c2c1)N=C[C@]1(O3)N(C)c2ccccc2C1(C)C`, the inhibition is 27.7% (inactive).

With `COc1ccc(-c2ccc(C(c3c(C)[nH][nH]c3=O)c3c(C)[nH][nH]c3=O)o2)c([N+](=O)[O-])c1`, the inhibition is 73.1% (active).

For the compound `CN(CCO)c1nc(N)c2c(N)nc3c(c2c1C#N)CC(=O)N3C1CCCC1`, the inhibition is 29.5% (inactive).

With `O=C(Nc1ccc2nc(-c3ccco3)c(-c3ccco3)nc2c1)N1CCN(c2ccccn2)CC1`, the inhibition was 76.6% (active).

For the compound `COc1cccc(-c2[nH]nc3c2C(c2ccsc2)C(C#N)=C(N)O3)c1` (stereo not drawn), the inhibition is 24.1% (inactive).

For `CC1OC(Nc2cccc3ccccc23)C(O)C(O)C1O` (stereo not drawn), the inhibition was 38.7% (inactive).

For the compound `COc1ccc2cc3c(N)nn(C(=O)Cc4ccc(Cl)cc4)c3nc2c1`, the inhibition was 19.7% (inactive).

Regarding `Cc1ncc(CO)c(/C=N/NC(=O)c2cc(O)c(O)c(O)c2)c1O`, the inhibition was 99.6% (active).

As to `O=C(c1csc(Nc2cccc3ccccc23)n1)N1CCCC1`, the inhibition was 19.2% (inactive).

In the case of `CC(C)N1CCC2(CC1)C(C#N)=C(N)NC(S)=C2C#N`, the inhibition is 26% (inactive).

With `Cc1cc(Br)ccc1-n1[nH]c(C)c(C=Nc2cccc3nsnc23)c1=O`, the inhibition is 39.7% (inactive).

For `C=CCn1c(SCC(=O)N2N=C(c3ccco3)CC2c2ccco2)nnc1-c1ccncc1` (stereo not drawn), the inhibition is 3.2% (inactive).

As for `Cc1[nH]n(-c2ccccc2)c(=O)c1/C=N/N(C)c1ccccc1`, the inhibition was 73% (active).

As to `CCOC(=O)N1CCN(C(=O)c2cccn3c(=O)c4cc(Br)ccc4nc23)CC1`, the inhibition was 4.2% (inactive).

For `CN(C)c1cc(N/N=C/c2ccccc2C(F)(F)F)nc(N(C)C)n1`, the inhibition is 72.9% (active).

Regarding `COc1cc(/C=C2\C(=O)N(CCC#N)N=C2C)ccc1OCC(=O)Nc1ccccc1`, the inhibition was 12.4% (inactive).

For the compound `COC1=C(Nc2ccccc2OC)C(=O)c2ccccc2C1=O`, the inhibition is 96.4% (active).

Take `CCN(CC)S(=O)(=O)c1cc(C)ccc1SC`: the inhibition is -1% (inactive).

Consider `COc1ccc(/C=N/N=C2/CC(C)(C)Cc3n[nH]c(=O)cc32)cc1`, for which the inhibition was 26.2% (inactive).

In the case of `Cc1cccn2c(=O)c3cc(C#N)c(=NC(=O)c4ccco4)n(Cc4ccco4)c3nc12`, the inhibition is 25.4% (inactive).

`Cc1ccc(C)c(S(=O)(=O)c2c(N)n(/N=C/c3ccco3)c3nc4ccccc4nc23)c1`: the inhibition is 23% (inactive).

On to `Cc1ccc(S(=O)(=O)c2cc3c(=O)n4ccccc4nc3n(Cc3ccco3)c2=N)cc1C`, for which the inhibition was 45.2% (active).

In the case of `COc1ccc(NC(=O)N2c3ccc(OC)cc3C(C)=CC2(C)C)cc1`, the inhibition was 28.1% (inactive).

Take `COc1ccc(NCc2ccc([N+](=O)[O-])s2)c(OC)c1`: the inhibition was 87% (active).

Consider `CN(C)/C=C1/Oc2c(ccc3ccccc23)C1=O`, for which the inhibition was -1.2% (inactive).

For the compound `COc1ccc2c(c1)-c1nc(/N=C/c3ccc(O)cc3)sc1CC2`, the inhibition was 30.9% (inactive).

With `CN(C)c1cccc2c(S(=O)(=O)N3CCCC3)cccc12`, the inhibition is -26.8% (inactive).

`C/C(=C\C(=S)Nc1ccccc1)Nc1cccc2ccccc12`: the inhibition is 29.8% (inactive).
